Reference: PubChem BioAssay AID1159580 (chemical genetic matrix, 2015)
About 2,000 (36%) of roughly 5,500 compounds were called active. Another 18% or so got no clear call; they are omitted. Rule as the data show it: active = normalized growth mostly below about 0.91 (no sharp cut-off); inconclusive = no clear call, values can overlap the other calls; inactive = mostly above about 0.92. The list shows a part of the results.

Test: chemical genetic growth profiling, strain panel (AID 1159580);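 also: tested at 20 µM; growth read once vehicle control cultures reached saturation at 30 °C; 1 = growth at the plate median or of vehicle wells; lower values mean less growth of the strain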
Settings: S. cerevisiae deletion strains, growth OD

Measured: normalized growth

N#Cc1nn(-c2c(Cl)cc(C(F)(F)F)cc2Cl)c(N)c1S(=O)C(F)(F)F (stereo not drawn)
active: locus YBR009C, strain hhf1, active compounds read low 0.895 | locus YDR137W, strain rgp1, active compounds read low 0.576 | locus YDR195W, strain ref2 1.15 [resistant] | locus YLR221C, strain rsa3, active compounds read low 0.89 | locus YLR262C, strain YPT6 (second series), active compounds read low 0.521 | locus YLR342W, strain FKS1, active compounds read low 0.889 | locus YML120C, strain ndi1, active compounds read low 0.909
inactive: locus YAL021C, strain ccr4, active compounds read low 0.995 | locus YAL026C, strain drs2, active compounds read low 0.947 | locus YAL030W, strain snc1, active compounds read low 0.986 | locus YBL061C, strain skt5, active compounds read low 0.99 | locus YBR023C, strain chs3, active compounds read low 1 | locus YBR171W, strain sec66, active compounds read low 0.961 | locus YBR231C, strain swc5, active compounds read low 1.01 | locus YBR279W, strain paf1, active compounds read low 1 | locus YCL011C, strain gbp2, active compounds read low 0.951 | locus YCL016C, strain dcc1, active compounds read low 1.04 | locus YCL069W, strain vba3, active compounds read low 0.998 | locus YCR088W, strain abp1, active compounds read low 0.993 | locus YDL005C, strain med2, active compounds read low 0.987 | locus YDL040C, strain nat1, active compounds read low 0.982 | locus YDR001C, strain nth1, active compounds read low 0.992 | locus YDR069C, strain doa4, active compounds read low 0.965 | locus YDR159W, strain sac3, active compounds read low 0.888 | locus YDR297W, strain sur2, active compounds read low 0.961 | locus YDR334W, strain swr1, active compounds read low 0.962 | locus YDR335W, strain msn5, active compounds read low 1.01 | locus YDR392W, strain spt3, active compounds read low 0.785 | locus YEL003W, strain gim4, active compounds read low 0.936 | locus YEL037C, strain rad23, active compounds read low 0.986 | locus YEL061C, strain CIN8 (second series), active compounds read low 0.973 | locus YER015W, strain faa2, active compounds read low 0.955 | locus YER016W, strain bim1, active compounds read low 1.01 | locus YER111C, strain swi4, active compounds read low 1.01 | locus YER155C, strain BEM2 (second series), active compounds read low 1.02 | locus YFR010W, strain ubp6, active compounds read low 0.939 | locus YGL167C, strain pmr1, active compounds read low 0.966 | locus YGL173C, strain kem1, active compounds read low 0.979 | locus YGL227W, strain vid30, active compounds read low 0.99 | locus YGL240W, strain doc1, active compounds read low 0.959 | locus YGL253W, strain hxk2, active compounds read low 0.929 | locus YHR013C, strain ard1, active compounds read low 1.01 | locus YHR027C, strain rpn1, active compounds read low 0.968 | locus YHR030C, strain SLT2, active compounds read low 1.01 | locus YHR079C, strain IRE1, active compounds read low 1.02 | locus YHR142W, strain chs7, active compounds read low 0.956 | locus YJL092W, strain hpr5, active compounds read low 0.992 | locus YJL095W, strain BCK1 (second series), active compounds read low 0.983 | locus YJL095W, strain BCK1, active compounds read low 0.991 | locus YJL115W, strain asf1, active compounds read low 0.99 | locus YJL129C, strain trk1, active compounds read low 1.01 | locus YJL154C, strain vps35, active compounds read low 0.978 | locus YJL164C, strain tpk1, active compounds read low 0.926 | locus YJL166W, strain qcr8, active compounds read low 0.94 | locus YJR066W, strain TOR1, active compounds read low 0.962 | locus YKL160W, strain elf1, active compounds read low 1.03 | locus YKR026C, strain gcn3, active compounds read low 0.98 | locus YKR091W, strain srl3, active compounds read low 0.989 | locus YLL001W, strain dnm1, active compounds read low 0.918 | locus YLL026W, active compounds read low 0.984 | locus YLL041C, strain sdh2, active compounds read low 0.996 | locus YLR027C, strain aat2, active compounds read low 0.955 | locus YLR113W, strain HOG1, active compounds read low 0.964 | locus YLR258W, strain gsy2, active compounds read low 1.01 | locus YLR320W, strain mms22, active compounds read low 0.907 | locus YLR357W, strain rsc2, active compounds read low 0.979 | locus YLR370C, strain arc18, active compounds read low 1.01 | locus YLR384C, strain iki3, active compounds read low 1.01 | locus YMR058W, strain fet3, active compounds read low 0.952 | locus YMR125W, strain sto1, active compounds read low 1.03 | locus YMR129W, active compounds read low 1.01 | locus YMR205C, strain PFK2, active compounds read low 0.981 | locus YMR231W, strain pep5, active compounds read low 0.998 | locus YNL071W, strain lat1, active compounds read low 0.978 | locus YNL183C, strain NPR1, active compounds read low 0.951 | locus YNL209W, strain ssb2, active compounds read low 0.995 | locus YNL248C, strain rpa49, active compounds read low 1.01 | locus YNL322C, strain KRE1 (second series), active compounds read low 1 | locus YNR049C, strain mso1, active compounds read low 1 | locus YOR001W, strain rrp6, active compounds read low 0.901 | locus YOR070C, strain gyp1, active compounds read low 1 | locus YOR080W, strain dia2, active compounds read low 0.991 | locus YOR083W, strain WHI5, active compounds read low 0.941 | locus YOR106W, strain vam3, active compounds read low 0.981 | locus YOR231W, strain MKK1, active compounds read low 1 | locus YOR265W, strain rbl2, active compounds read low 0.967 | locus YOR270C, strain vph1, active compounds read low 0.794 | locus YOR290C, strain snf2, active compounds read low 1.02 | locus YPL051W, strain arl3, active compounds read low 1.04 | locus YPL078C, strain atp4, active compounds read low 0.99 | locus YPL106C, strain sse1, active compounds read low 1.15 | locus YPL240C, strain hsp82, active compounds read low 0.996 | locus YPL256C, strain CLN2, active compounds read low 1.04
